Assay results as given in PubChem BioAssay (NCI).
About 83,000 compounds went through this panel and 20% of them were active in at least one assay; those are over-represented in the sample as a whole.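 Results are percent growth after 48 hours of single-concentration exposure. 100 means growth as in untreated cells, lower positive values show inhibition; negative values down to -100 show cell death.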 Activity calls are given as the source filed them. How the source made its calls: active means growth percent below 10; inactive means the rest.

Assays:
Experiment in all cases: NCI-60 one-dose screen, 48 h (100 = growth as untreated, 0 = no growth, -100 = all killed)
SR leukemia = details: 10 µM
RPMI-8226 leukemia = details: 10 µM
OVCAR-8 ovarian = details: 10 µM
OVCAR-5 ovarian = details: 10 µM
OVCAR-4 ovarian = details: 10 µM
SK-OV-3 ovarian = details: 10 µM
IGROV1 ovarian = details: 10 µM
OVCAR-3 ovarian = details: 10 µM
HS 578T breast = details: 10 µM
NCI/ADR-RES ovarian = details: 10 µM
T-47D breast = details: 10 µM
MDA-MB-435 melanoma = details: 10 µM
SW-620 colon = details: 10 µM
MCF7 breast = details: 10 µM unless noted
HCT-116 colon = details: 10 µM
HCC-2998 colon = details: 10 µM
KM12 colon = details: 10 µM
BT-549 breast = details: 10 µM

Measured: growth

NC(=S)N/N=C/c1ccc(N)cc1
inactive: SR leukemia 98.6% | RPMI-8226 leukemia 98.8% | OVCAR-8 ovarian 102% | OVCAR-5 ovarian 108% | OVCAR-4 ovarian 108% | SK-OV-3 ovarian 100% | IGROV1 ovarian 103% | OVCAR-3 ovarian 103% | HS 578T breast 106% | NCI/ADR-RES ovarian 102% | T-47D breast 93.9% | MDA-MB-435 melanoma 105% | SW-620 colon 104% | MCF7 breast 94.8% | HCT-116 colon 94.1% | HCC-2998 colon 104% | KM12 colon 103%

CCCCC(O)c1ccccc1 (centres undefined)
inactive: SR leukemia 98% | RPMI-8226 leukemia 108% | OVCAR-8 ovarian 93.8% | OVCAR-5 ovarian 115% | OVCAR-4 ovarian 100% | SK-OV-3 ovarian 95.4% | IGROV1 ovarian 110% | OVCAR-3 ovarian 109% | HS 578T breast 116% | NCI/ADR-RES ovarian 99.3% | T-47D breast 87.2% | MDA-MB-435 melanoma 108% | SW-620 colon 108% | MCF7 breast 103% | HCT-116 colon 108% | HCC-2998 colon 104% | KM12 colon 106%

CCC(C#N)(CC)c1ccccc1
inactive: SR leukemia 108% | RPMI-8226 leukemia 104% | OVCAR-8 ovarian 107% | OVCAR-5 ovarian 104% | OVCAR-4 ovarian 113% | SK-OV-3 ovarian 102% | IGROV1 ovarian 112% | OVCAR-3 ovarian 109% | HS 578T breast 108% | NCI/ADR-RES ovarian 102% | T-47D breast 95.3% | MDA-MB-435 melanoma 104% | SW-620 colon 104% | MCF7 breast 95.4% | HCT-116 colon 105% | KM12 colon 106%

O=[N+]([O-])c1cccc2nsnc12
inactive: SR leukemia 99.8% | RPMI-8226 leukemia 104% | OVCAR-8 ovarian 93.4% | OVCAR-5 ovarian 122% | OVCAR-4 ovarian 114% | SK-OV-3 ovarian 94.1% | OVCAR-3 ovarian 107% | HS 578T breast 101% | NCI/ADR-RES ovarian 110% | T-47D breast 103% | BT-549 breast 106% | MDA-MB-435 melanoma 111% | SW-620 colon 104% | MCF7 breast 93.5% | HCT-116 colon 99.1% | HCC-2998 colon 111% | KM12 colon 104%

Cc1ccc(Cl)cc1N1C(=O)CC(Sc2ccccc2N)C1=O (centres undefined)
inactive: SR leukemia 101% | RPMI-8226 leukemia 91.3% | OVCAR-8 ovarian 87.8% | OVCAR-5 ovarian 105% | OVCAR-4 ovarian 101% | SK-OV-3 ovarian 102% | OVCAR-3 ovarian 106% | HS 578T breast 103% | NCI/ADR-RES ovarian 101% | T-47D breast 103% | BT-549 breast 111% | MDA-MB-435 melanoma 102% | SW-620 colon 108% | MCF7 breast 90.2% | HCT-116 colon 111% | HCC-2998 colon 101% | KM12 colon 112%

C#CC(C)(O)c1ccc(Cl)cc1 (centres undefined)
inactive: SR leukemia 96.6% | RPMI-8226 leukemia 101% | OVCAR-8 ovarian 105% | OVCAR-5 ovarian 107% | OVCAR-4 ovarian 102% | SK-OV-3 ovarian 90.3% | IGROV1 ovarian 111% | HS 578T breast 106% | NCI/ADR-RES ovarian 92.4% | T-47D breast 86.1% | BT-549 breast 105% | MDA-MB-435 melanoma 110% | SW-620 colon 109% | MCF7 breast 97% | HCT-116 colon 96.8% | HCC-2998 colon 97.8% | KM12 colon 105%

O=c1[nH]c(O)c(/C=C2/C=Nc3ccccc32)[nH]1
inactive: SR leukemia 76.3% | RPMI-8226 leukemia 78% | OVCAR-8 ovarian 98.1% | OVCAR-5 ovarian 96% | OVCAR-4 ovarian 90% | SK-OV-3 ovarian 112% | IGROV1 ovarian 93.8% | OVCAR-3 ovarian 100% | HS 578T breast 95.1% | NCI/ADR-RES ovarian 96.4% | T-47D breast 85.5% | MDA-MB-435 melanoma 102% | SW-620 colon 104% | HCT-116 colon 96.4% | KM12 colon 88.4%

O=C(/C=C/C(=O)c1ccccc1)c1ccccc1
inactive: SR leukemia 71.3% | RPMI-8226 leukemia 80.8% | OVCAR-8 ovarian 110% | OVCAR-5 ovarian 115% | OVCAR-4 ovarian 108% | SK-OV-3 ovarian 115% | IGROV1 ovarian 113% | OVCAR-3 ovarian 102% | NCI/ADR-RES ovarian 114% | T-47D breast 92.4% | MDA-MB-435 melanoma 100% | MCF7 breast 75.2% | HCT-116 colon 87.6% | HCC-2998 colon 107% | KM12 colon 111%

CCC(=O)Oc1ccc(OC)cc1
inactive: SR leukemia 92.6% | RPMI-8226 leukemia 128% | OVCAR-8 ovarian 108% | OVCAR-5 ovarian 102% | OVCAR-4 ovarian 114% | SK-OV-3 ovarian 101% | IGROV1 ovarian 93.1% | OVCAR-3 ovarian 103% | NCI/ADR-RES ovarian 106% | T-47D breast 101% | MDA-MB-435 melanoma 106% | SW-620 colon 102% | MCF7 breast 102% | HCT-116 colon 107% | HCC-2998 colon 114% | KM12 colon 106%

O=C(O)/C=C/c1ccc2c(c1)CCC2
inactive: SR leukemia 80.2% | RPMI-8226 leukemia 99.2% | OVCAR-8 ovarian 99.8% | OVCAR-5 ovarian 97.8% | OVCAR-4 ovarian 104% | SK-OV-3 ovarian 99.6% | IGROV1 ovarian 118% | OVCAR-3 ovarian 117% | NCI/ADR-RES ovarian 109% | T-47D breast 104% | BT-549 breast 100% | MDA-MB-435 melanoma 99.8% | SW-620 colon 106% | MCF7 breast 109% | HCT-116 colon 105% | HCC-2998 colon 108% | KM12 colon 106%

NC(=S)CN1CCOCC1
inactive: SR leukemia 78.2% | RPMI-8226 leukemia 93.7% | OVCAR-8 ovarian 105% | OVCAR-5 ovarian 105% | OVCAR-4 ovarian 121% | SK-OV-3 ovarian 112% | IGROV1 ovarian 102% | OVCAR-3 ovarian 111% | NCI/ADR-RES ovarian 105% | T-47D breast 114% | MDA-MB-435 melanoma 111% | SW-620 colon 103% | HCT-116 colon 109% | HCC-2998 colon 102% | KM12 colon 102%

CCn1c(=O)n(C)c2c(=O)n(C)c(=O)n(C)c21
inactive: SR leukemia 101% | RPMI-8226 leukemia 106% | OVCAR-8 ovarian 101% | OVCAR-5 ovarian 108% | OVCAR-4 ovarian 111% | SK-OV-3 ovarian 106% | IGROV1 ovarian 122% | HS 578T breast 110% | NCI/ADR-RES ovarian 105% | T-47D breast 98% | BT-549 breast 101% | MDA-MB-435 melanoma 98.6% | SW-620 colon 107% | MCF7 breast 103% | HCC-2998 colon 87.8%
